# According to PubChem BioAssay AID2599 (Sanford-Burnham Center for Chemical Genomics, 2010):
# About 5,800 (1.8%) of roughly 330,000 compounds were called active.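 Rule for the calls: active = inhibition above about 50% at the single tested dose (limit read from the data); inactive = the rest.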 Many of the other results were omitted from the sample, so actives are more common in it than they were.
# Molecular target: Sentrin-specific protease 6 (Homo sapiens) (UniProt Q9GZR1)
# Assay: inhibition of human SENP6 catalytic domain – biochemical, luminescence, uHTS, primary screen (AID 2599);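 note: plate controls were DMSO wells with enzyme for no effect and DMSO wells lacking enzyme for full effect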
# Settings: Recombinant SENP6 catalytic domain, aminoluciferin luminescence; at 10 µM; stronger effect = higher value
# Chain of Sentrin-specific protease 6 (Homo sapiens) (Q9GZR1 628-1112 limits assumed): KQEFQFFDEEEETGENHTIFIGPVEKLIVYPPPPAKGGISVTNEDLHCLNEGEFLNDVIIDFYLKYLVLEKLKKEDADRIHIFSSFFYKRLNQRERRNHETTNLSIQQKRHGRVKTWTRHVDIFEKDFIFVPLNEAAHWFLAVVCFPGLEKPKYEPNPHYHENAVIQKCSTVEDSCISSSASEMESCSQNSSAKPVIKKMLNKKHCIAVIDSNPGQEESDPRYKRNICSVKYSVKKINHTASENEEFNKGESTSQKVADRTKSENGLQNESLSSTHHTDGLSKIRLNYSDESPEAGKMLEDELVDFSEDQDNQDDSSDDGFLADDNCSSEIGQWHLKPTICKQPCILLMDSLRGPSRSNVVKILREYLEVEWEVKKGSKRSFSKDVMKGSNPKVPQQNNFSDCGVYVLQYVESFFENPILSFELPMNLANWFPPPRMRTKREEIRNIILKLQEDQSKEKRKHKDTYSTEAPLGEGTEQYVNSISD
row,Compound,inhibition
1,COc1ccc(NC(=O)C2CCCN(S(=O)(=O)c3cccc4cccnc34)C2)cc1 (configuration not stated),-2.53% (inactive)
2,O=C(NC1CCCCC1)c1ccc(-c2ccc(Cl)cc2)o1,-2.51% (inactive)
3,CCn1c(SCC(=O)NNC(=O)c2ccc(OC)cc2)nnc1C(C)C,-13.3% (inactive)
4,CCN(CC)CCCNC(=O)COc1ccc2oc3c(c2c1)CCCC3,-9.52% (inactive)
5,Cc1ccc(NC(=O)CN(C)CC(=O)Nc2cccc(F)c2)cc1[N+](=O)[O-],-3.74% (inactive)
6,N#Cc1cccc(CSc2nnc(CCCO)n2-c2ccccc2)c1,-0.983% (inactive)
7,CCN(CC)S(=O)(=O)c1ccc(N2CCOCC2)c(NC(=O)C2CSC3(C)CCC(=O)N23)c1 (configuration not stated),4.82% (inactive)
8,O=C(Nc1ccccc1C(=O)Nc1ccncc1)c1ccc([N+](=O)[O-])cc1,58.6% (active)
9,CCCc1ccc(OCC(O)CN2CCN(CCO)CC2)cc1 (configuration not stated),5.43% (inactive)
10,Clc1ccc(-c2csc(-c3ccncc3)n2)cc1,-16.8% (inactive)
11,O=C(COC(=O)c1cc(S(=O)(=O)N2CCOCC2)ccc1F)NC1CC1,-2.29% (inactive)
12,Oc1cc2c(cc1O)CN(C(=S)NCCc1ccc(Cl)cc1)CCC2,1.23% (inactive)
13,O=C(Nc1cccc([N+](=O)[O-])c1)c1ccc2c(c1)OCO2,66.7% (active)
14,COc1cccc(N2CC(NC(=O)c3ccc4ccccc4c3)CC2=O)c1 (configuration not stated),-9.84% (inactive)
15,C/C(=N\Nc1nc2ccccc2[nH]1)c1cccs1,60.7% (active)
16,CCC(CO)Oc1cc(NC(=O)c2cccc3ccccc23)c2ncn(C(C)C)c2c1 (configuration not stated),-4.87% (inactive)
17,COc1ccc(CCNC(=O)CS(=O)(=O)Cc2nc(-c3ccc(C)cc3)oc2C)cc1OC,8.83% (inactive)
18,O=C(COc1ccccc1)N1CCN=C1SCc1cccc(F)c1,-16.4% (inactive)
19,O=C(NCCC1=CCCCC1)C1CCN(Cc2cnn(-c3ccccc3)c2-n2cccc2)CC1,12.3% (inactive)
20,COc1ccc(CC(NC(C)=O)C(=O)NC2CCN(C(=O)C3CC3)CC2)cc1OC (configuration not stated),-9.43% (inactive)
21,O=C(c1ccc(CSc2ccccc2)cc1)N1CCCCCC1,80.6% (active)

row,Compound,inhibition
1,O=C(CN1CCCSc2ccccc21)N1CCN(S(=O)(=O)c2cccc(F)c2)CC1,-22.3% (inactive)
2,N#Cc1ccc(OCc2nnc(-c3ccc([N+](=O)[O-])cc3)o2)cc1,-4.94% (inactive)
3,Cc1ccc(-n2ncc3c(Nc4cccc(C(=O)O)c4)ncnc32)cc1,97.4% (active)
4,O=c1ccnc(Nc2ccc(Cl)cc2)[nH]1,-2.45% (inactive)
5,Cc1noc(C)c1COC(=O)COc1ccc(-c2ccccc2)cc1,4.53% (inactive)
6,COc1ccc(/C=N/NC(=O)c2cc(-c3cccc(C)c3)nc3ccccc23)cc1O,4.88% (inactive)
7,c1ccc(-n2nnnc2NC2CCCCCC2)cc1,-14.3% (inactive)
8,CSc1ccccc1NC(=O)c1cc(Cl)sc1Cl,-4.94% (inactive)
9,O=C(c1ccc(F)cc1)c1cn(Cc2ccc(F)cc2)c2cc3c(cc2c1=O)OCCO3,-4.67% (inactive)
10,Cc1ccc(NC(=O)c2ccccn2)cc1S(=O)(=O)N1CCOCC1,-7.58% (inactive)
11,CC(C)C(=O)Nc1nnc(Sc2ccc(N(C)C)cc2)s1,-0.866% (inactive)
12,O=C(COC(=O)c1ccc2c(c1)OCCO2)NCc1ccccc1Cl,3.1% (inactive)
13,Cc1ccc(S(=O)(=O)N2CCN(c3ccccc3)CC2)cc1C,4.47% (inactive)
14,COc1ccc(Br)cc1C(=O)NC(=S)Nc1cc(-c2nc3ccccc3[nH]2)ccc1C,6.04% (inactive)
15,CC(=O)C(CC(=O)N1CCCC1)C(=O)Nc1ccc(Cl)cc1 (configuration not stated),-4.11% (inactive)
16,O=S(=O)(Nc1ccc2nc(N3CCOCC3)sc2c1)c1ccccc1,-2.51% (inactive)
17,COC(=O)N/N=C/c1ccc(/C=N/NC(=O)OC)cc1,-17.5% (inactive)
18,CN(C(=O)c1c(Cl)cnn1C)C12CC3CC(CC(C3)C1)C2,5.39% (inactive)
19,O=[N+]([O-])c1ccc(N/N=C2/CCCCC2c2ccccn2)c([N+](=O)[O-])c1 (configuration not stated),-14.2% (inactive)
20,Cc1ccn(-c2cccc(-n3ccc(C)n3)n2)n1,-0.107% (inactive)
21,CCCOc1ccc(NC(=O)CC2C(=O)N(C)C(=S)N2Cc2ccc3c(c2)OCO3)cc1 (configuration not stated),-5.66% (inactive)

row,Compound,inhibition
1,COc1ccc(C(=O)COC(=O)c2ccc([N+](=O)[O-])s2)cc1OC,38.4% (inactive)
2,CCc1ccc(NC(=O)COC(=O)c2cccs2)cc1,8.32% (inactive)
3,Cn1cc(CN2CCCC(CO)C2)c(-c2ccc(Oc3ccccc3)cc2)n1 (configuration not stated),-24.4% (inactive)
4,CCn1c(CN2C(=O)CSc3ccccc32)n[nH]c1=S,5.59% (inactive)
5,COc1ccc2oc(C(=O)NCC(Cc3ccccc3)N(C)C)c(C)c2c1 (configuration not stated),-20.2% (inactive)
6,CC(C)C(NS(=O)(=O)c1cccs1)C(=O)Nc1nc(C(C)(C)C)cs1 (configuration not stated),-11.7% (inactive)
7,Cc1ccc(F)c(NC(=O)CCc2ccccc2)c1,51.3% (active)
8,CCC(CO)Oc1cc(NC(=O)c2ccc(Cl)cc2)c2ncn(C(C)C)c2c1 (configuration not stated),-20.3% (inactive)
9,Oc1cccc2ccc(/C=C/c3ccc(Br)s3)nc12,64.4% (active)
10,COCCN(CCOC)c1nc(N)c2c(N)nc3c(c2c1C#N)CC(=O)N3Cc1ccc(Cl)cc1,81.3% (active)
11,Cc1cc(C)c(S(=O)(=O)c2ccc(F)cc2C)c(=O)[nH]1,-7.65% (inactive)
12,Cc1cc(C)c(NC(=O)CN2CCOCCOCCOCCOCC2)c(C)c1,-4.6% (inactive)
13,COc1ccc(-c2cn3ccc(C)cc3n2)cc1,-9.63% (inactive)
14,Cc1ccc(S(=O)(=O)N(C)C)cc1NC(=O)C(C)OC(=O)c1ccc2ccccc2n1 (configuration not stated),-0.065% (inactive)
15,O=[N+]([O-])c1c(NCCO)cc(Sc2nc3ccccc3s2)c2nonc12,79.3% (active)
16,O=C(c1ccccc1)N1N=C(c2ccccc2O)CC1c1ccc(Br)cc1 (configuration not stated),-41.6% (inactive)
17,CSC1=N/C(=C\C=C\c2cccs2)C(=O)S1,77.8% (active)
18,Cc1ccn2cc(-c3nonc3C)cc2c1,53.2% (active)
19,COc1ccc([N+](=O)[O-])cc1-c1nc2ccccc2nc1-c1ccccc1,-3.14% (inactive)
20,COc1cc2ccccc2cc1C(=O)N1CCOCC1,5.76% (inactive)
